Screening data from PubChem BioAssay.
The list is not random: actives were taken first. Their share in the collection is about 9.3%.
VACV Venus inh: qHTS for Stage-Specific Inhibitors of Vaccinia Orthopoxvirus: Venus Reporter Primary qHTS; Vaccinia virus Venus reporter expression, fluorescence; Potency, µM (doses to about 36.5 µM), most hits filed as inhibitors; 330,000 tested, 0.46% active; calls by dose curve; tested in A549 cells; note: nearly all actives have a fitted effect of over 30% in size
HCV inh: qHTS Assay for Inhibitors of Hepatitis C Virus (HCV); Huh7.5.1 HCVcc-Cre infection, luciferase reporter, 44 h; Potency, µM (titrated, usually from 41.8 µM), most hits filed as inhibitors; 340,000 tested, 3.4% active
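Reporter virus HCVcc-Cre (~0.5 moi) infects cells exposed to compound; seeding density 1,000 cells/well with 4 h settling beforehand. Luminescence, 15 sec read, taken 44 h post-infection following a 15 min RT substrate incubation.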
Sm TGR inh: qHTS Assay for the Inhibitors of Schistosoma Mansoni Peroxiredoxins. purified TGR, DTNB reduction, TNB absorbance 405 nm. Potency, µM (series often up to 114 µM), actives largely listed as inhibitors. Schistosoma mansoni thioredoxin glutathione reductase (TGR), Q962Y6. 360,000 tested, 3% active; note: nearly all actives have a fitted effect of over 60% in size
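Kinetic colorimetric format: TGR-catalysed, NADPH-driven DTNB reduction monitored via TNB absorbance. Enzyme dispensed at 20 nM; compound exposure 15 min at room temperature before reaction start.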
Vaccinia mCherry: qHTS for Stage-Specific Inhibitors of Vaccinia Orthopoxvirus: mCherry Reporter Primary qHTS. 310,000 tested, 0.63% active. Potency, µM (series often up to 36.5 µM), hits mostly inhibitors. Vaccinia virus mCherry reporter infection, fluorescence; calls by dose curve; tested in A549 cells; note: nearly all actives have a fitted effect of over 35% in size
FMDV antiviral: High Throughput Screening for Foot and Mouth Disease Virus Antivirals; FMDV antiviral cell-based qHTS; Potency, µM (top dose mostly 57.9 µM), usual class: inhibitors; 410,000 tested, 1.2% active; calls by dose curve; tested in HEK293T cells; note: read-out not given here; nearly all actives have a fitted effect of over 45% in size
HCMV antiviral: qHTS Assay for inhibitors of the human cytomegalovirus (HCMV); HFF cells, HCMV-luciferase reporter, 72 h; stronger effect = lower value; activity change, negative = inhibition, % at 57.5 µM; 410,000 tested, 4.5% active; in the data active = activity change below about -60%; inconclusive = no clear call, values can overlap the other calls; inactive = above about -39%
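Inhibition of viral replication was scored as loss of reporter luminescence in HFFs infected with HCMV-luciferase (MOI 1 PFU/cell) for 72 h; compounds tested at 2 doses, normalized to buffer and Salinomycin controls.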
Each line names hits and unclear results; the compound was inactive in the other large screens. Unless noted, calls come from the whole dose curve; as a rule, active = well fitted curve in the direction sought with a large enough effect; inconclusive = small, poorly fitted or top-dose-only effect, or another doubt; inactive = no such curve, though single readings can be large; an effect the other way counts as inactive or inconclusive.

COC(=O)c1ccccc1-n1c(CCC(=O)O)ccc1-c1ccc(F)cc1	Sm TGR inh inconclusive
CC(C)CNC(=O)COc1ccc(Sc2ccc(OCC(=O)NCC(C)C)cc2)cc1	HCV inh inconclusive, FMDV antiviral inconclusive, HCMV antiviral inconclusive
CCOC(=O)c1c(C)nc2c(C)cccn12	none
COc1ccccc1/C=N/N1CCN(c2ccc(Cl)cc2)CC1	none (no result: VACV Venus inh, Vaccinia mCherry)
COc1ccc(/C=C/C(=O)Nc2ccccc2)cc1OC	HCV inh inconclusive
O=C(NC1CCCCC1)C(c1ccc2ncccc2c1)N(Cc1ccccc1)C(=O)c1cccs1 (stereo not given)	HCV inh inconclusive, HCMV antiviral -62 (no result: FMDV antiviral)
COc1cccc(NC(=S)N2CCN(S(=O)(=O)c3ccc(F)cc3)CC2)c1	Vaccinia mCherry inconclusive, HCMV antiviral -63
COc1ccc(/C=C/C(=O)NC(=S)NCC2CCCO2)cc1 (stereo not given)	none
COC(=O)CSC1=NN1c1cc(C)nc(N)n1	FMDV antiviral inconclusive
COc1ccc(-c2nc(CCNC(=O)c3cccs3)cs2)cc1	HCV inh 35µM, FMDV antiviral inconclusive, HCMV antiviral inconclusive
COc1ccc(NC(=S)N2CCN(C/C=C/c3ccccc3)CC2)cc1	HCV inh inconclusive, Vaccinia mCherry inconclusive, HCMV antiviral -65
FC(F)(F)c1cccc(Nc2c3c(nc4ccc(Cl)cc24)CCC3)c1	HCMV antiviral -76 (no result: HCV inh)
O=[N+]([O-])c1ccccc1S(=O)(=O)N1CCN(Cc2ccc3c(c2)OCO3)CC1	FMDV antiviral inconclusive
S=C(Nc1ccccc1)Nc1ccc2cn[nH]c2c1	Sm TGR inh inconclusive, HCMV antiviral inconclusive (no result: VACV Venus inh, Vaccinia mCherry)
Nc1ccc(C2(c3ccc(N)cc3)c3ccccc3-c3ccccc32)cc1	VACV Venus inh inconclusive, HCV inh 8.9µM, Vaccinia mCherry inconclusive, FMDV antiviral inconclusive, HCMV antiviral -91
COc1ccc(/C=C/C(=O)c2cc(F)ccc2OC(=O)c2ccccc2C)cc1OC	VACV Venus inh inconclusive, Vaccinia mCherry inconclusive, FMDV antiviral 25µM, HCMV antiviral -86
O=C(Nc1cccc([N+](=O)[O-])c1)c1ccncc1	none
O=C(Nc1ccc(N2CCN(CCOc3ccc(Cl)cc3)CC2)c(C(=O)O)c1)c1ccc(F)cc1	none (no result: HCV inh)
Cc1ccc(/C=N/NC(=O)c2c(-c3ccccc3)noc2C)c(O)c1	HCMV antiviral -110 (no result: VACV Venus inh, HCV inh, Vaccinia mCherry, FMDV antiviral)
Nc1ncnc2c1nc(Br)n2[C@@H]1O[C@@H]2COP(=O)(O)O[C@H]2[C@H]1O	HCMV antiviral -76 (no result: Sm TGR inh)
COc1ccc2c3c(cccc13)N(C)N=C2C	HCV inh inconclusive
O=C(O)CCc1ccc(-c2ccccc2)n1NC(=O)c1cccs1	Sm TGR inh 50.1µM
COc1ccc(N2C(=O)Cc3ccccc3C2=O)cc1	none
Cc1cccn2c(=O)c(/C=C(\C#N)C(N)=O)c(N3CCN(c4ccccc4)CC3)nc12	HCMV antiviral inconclusive (no result: VACV Venus inh, Vaccinia mCherry)
CCOC(=O)c1c(C)oc(NC(=O)CCl)c1C(=O)OCC	Sm TGR inh 14.1µM, Vaccinia mCherry inconclusive
CCC1N=C(SC)NC(C)=C1C(=O)c1ccccc1 (stereo not given)	HCMV antiviral -69 (no result: VACV Venus inh, Vaccinia mCherry)
CCOc1ccc2nc(N3CCCC(C(=O)Nc4ccccc4CC)C3)sc2c1 (stereo not given)	none (no result: HCV inh)
COc1cc(C)ccc1OCC(=O)NC1CCCCCC1	none (no result: VACV Venus inh, Vaccinia mCherry)
CN(C)c1ccc(C2C3C(=O)N(c4ccc(C(=O)O)cc4)C(=O)C3ON2c2ccccc2)cc1 (stereo not given)	Vaccinia mCherry inconclusive
CN(C)c1cccc(/C=C(\C#N)c2ccccc2)c1	VACV Venus inh inconclusive, HCV inh 11µM
N=c1nc(N)nc2n1NC(c1ccc(F)cc1)=CS2	VACV Venus inh inconclusive, HCV inh inconclusive, Vaccinia mCherry inconclusive, HCMV antiviral -88
O=C(Cn1c(C(F)(F)F)nc2ccccc21)NCCN1CCCC1	none
Cc1noc(NS(=O)(=O)c2ccc(NC(=O)NC(C)(C(F)(F)F)C(F)(F)F)cc2)c1C	none (no result: VACV Venus inh, Vaccinia mCherry)
CCN1C(=O)/C(=C/c2ccc3c(c2)CCN3CCCCl)C(=O)NC1=S	Sm TGR inh 8.9µM, FMDV antiviral inconclusive
Cc1ccc(NC(=O)C2=C(O)CCn3c2nc2ccccc23)cc1	HCV inh inconclusive, Vaccinia mCherry inconclusive (no result: FMDV antiviral)
N=c1n(CCN2CCCCC2)c2ccccc2n1CC(O)c1ccco1 (stereo not given)	HCV inh inconclusive, HCMV antiviral -67
COc1ccc(-n2nc([N+](=O)[O-])c(=NCc3ccc4c(c3)OCO4)n2O)cc1	HCV inh inconclusive
O=c1oc(C2(O)CCCCC2)cc2ccccc12	none (no result: Sm TGR inh)
O=c1c(C(c2ccc(Br)cc2)c2c(O)nc3n(c2=O)CCCS3)c(O)nc2n1CCCS2	Sm TGR inh 2µM
CCc1ccc(OCCOCC(O)CN2CCN(Cc3ccc(Cl)cc3)CC2)cc1 (stereo not given)	HCV inh inconclusive
CCN(CC)C(=O)COc1cc(C)cc2oc(=O)cc(-c3ccccc3)c12	HCV inh inconclusive, FMDV antiviral inconclusive (no result: Vaccinia mCherry)
O=C(NC1CCCC1)c1ccccc1OCc1ccccc1	HCV inh 7.9µM, FMDV antiviral inconclusive, HCMV antiviral inconclusive
Cc1cccc(N(CC(=O)N(C)Cc2ccccc2)S(=O)(=O)c2ccccc2)c1C	HCMV antiviral -63 (no result: HCV inh)
O=C(O)COc1ccc(-c2nccc(-c3ccccn3)n2)cc1	FMDV antiviral inconclusive, HCMV antiviral -71.0
CC1=C/C(=N\N=C2\NC(=O)C(CC(=O)Nc3ccccc3F)S2)CC(C)(C)C1 (stereo not given)	HCMV antiviral -65
NS(=O)(=O)c1cccc(NC(=O)COC(=O)C2CCN(S(=O)(=O)c3cccs3)CC2)c1	none
Cc1ccc(S(=O)(=O)N(c2cccc(C(F)(F)F)c2)C2C=CS(=O)(=O)C2)cc1 (stereo not given)	HCV inh 10µM (no result: FMDV antiviral)
CCc1ccc(-n2nc(C)c3c(C)cc(=O)n(CC(=O)N4CCCc5ccccc54)c32)cc1	none (no result: HCV inh)
CC(=O)N1CCN(c2ccc(C(N)=O)cc2[N+](=O)[O-])CC1	none
Cc1cc(C(=O)OCC(=O)NC2CCCC2)c2ccccc2n1	none
COC(=O)Cn1c(=O)c(C)nc2ccccc21	none
CN1CCN(c2ccc(S(C)(=O)=O)cc2[N+](=O)[O-])CC1	none
CN(CC(=O)NCc1ccco1)S(=O)(=O)c1cccc2cccnc12	Sm TGR inh 20µM
Cc1cc(O)c(C(=O)/C=C/c2ccc(Cl)cc2)c(=O)o1	Sm TGR inh 25.1µM, FMDV antiviral 25.1µM
CCOC(=O)N1CCC(N2Cc3cccc(C(=O)Nc4ccc(F)cc4)c3C2=O)CC1	HCV inh inconclusive, HCMV antiviral -102 (no result: VACV Venus inh, Vaccinia mCherry)
